Assay outcomes: PubChem, Sanford-Burnham Center for Chemical Genomics
Sampled rows, rich in hits. Any-hit rate of the full collection: about 31%.
CYP2C19 act: human CYP2C19 activators, primary screen, biochemical, luminescence. Cytochrome P450 2C19 (Homo sapiens), P33261. recombinant CYP2C19, luciferin-H EGE luminescence; stronger effect = higher value; 0 = fully inhibited enzyme, 1 = untreated enzyme. activation factor at 5 µM. 96,000 tested, under 10 active. AID 1025, 2008;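 active means activation factor of at least 2 at 5 µM in the primary screen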
Target sequence (P33261 whole entry, looked up): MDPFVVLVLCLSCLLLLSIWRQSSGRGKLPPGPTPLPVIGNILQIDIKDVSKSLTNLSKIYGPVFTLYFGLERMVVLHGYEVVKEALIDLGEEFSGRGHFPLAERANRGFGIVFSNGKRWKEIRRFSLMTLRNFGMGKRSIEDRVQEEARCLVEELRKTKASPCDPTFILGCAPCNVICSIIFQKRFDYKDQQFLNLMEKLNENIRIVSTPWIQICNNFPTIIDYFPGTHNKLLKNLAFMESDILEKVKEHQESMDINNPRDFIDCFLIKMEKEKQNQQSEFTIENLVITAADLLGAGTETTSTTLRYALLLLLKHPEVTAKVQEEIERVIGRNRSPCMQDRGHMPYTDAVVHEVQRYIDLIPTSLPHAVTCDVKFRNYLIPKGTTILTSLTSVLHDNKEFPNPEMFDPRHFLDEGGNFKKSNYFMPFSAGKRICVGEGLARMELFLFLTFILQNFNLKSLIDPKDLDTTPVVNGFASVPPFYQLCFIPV
PLAP activator: PLAP enzyme activators, biochemical, luminescence, HTS. Alkaline phosphatase, placental type (Homo sapiens), P05187. purified PLAP enzyme, luminescent substrate read-out; stronger effect = higher value. activation fold at 20 µM. 1.2% of 96,000 active. AID 696, 2007; in the data active means activation fold above about 2
CYP2C9 inhib: blockers of cytochrome P450 2C9 activity – biochemical, luminescence, ADME assay, primary screen | P11712 | CYP2C9 Supersomes, luciferin-H conversion | inhibition, % at 5 µM | 20% of 96,000 active | AID 777, 2007;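 active means blocking of liver enzyme CYP2C9 beyond about 50% at 5 µM, limit read from the data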
CYP2C19 inh: blockers of cytochrome P450 2C19 activity – biochemical, luminescence, ADME assay, primary screen. CYP2C19 Supersomes, luciferin-H EGE luminescence, 30 min. 21% of 96,000 active. P33261. AID 778, 2007. inhibition, % at 5 µM;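 active means CYP2C19 inhibition above a set limit at 5 µM in the primary screen, cut at about 50% in these data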
CYP2C9 act: human CYP2C9 activators, primary screen, biochemical, luminescence. Cytochrome P450 2C9 (Homo sapiens), P11712. recombinant CYP2C9, luciferin-H conversion; stronger effect = higher value; factor 1 = untreated enzyme, 0 = blocked. activation factor at 5 µM. 1.4% of 96,000 active;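 active means activation factor of 2 or more for CYP2C9 at a 5 µM dose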
Numbers stand for hits; - = inactive.

SMILES | CYP2C19 act | PLAP activator | CYP2C9 inhib | CYP2C19 inh | CYP2C9 act
S=C(c1ccc(Cl)cc1)N1CCOCC1 | - | - | - | 66 | -
FC(F)(F)c1ccc2c(c1)nnn2C1CCN(Cc2nnnn2Cc2ccccc2)CC1 | - | - | 93 | - | -
CCOC(=O)c1c(NC(=O)C(c2ccccc2)c2ccccc2)sc2c1C1CCN2CC1 | - | - | 63 | - | -
CC(=O)Nc1ccccc1OP1(=O)COc2ccccc2OC1 | - | - | - | - | -
COc1ccc(CCN(C)Cc2c(F)cccc2F)cc1OC | - | - | - | 80 | -
O=C(CSc1ccccc1)N1CCC2(CC1)OCCO2 | - | - | - | 98 | -
COP(=O)(OC)C1(Nc2ccc(C)cc2)CCCCC1 | - | - | - | 83 | -
Cc1ccsc1-c1nc(CSCC(=O)N2CCC3(CC2)OCCO3)c(C)o1 | - | - | - | 67 | -
Cc1cccn2c(=O)c3c(nc12)N1CCC(Cc2ccccc2)CC1C1(C3)C(=O)N(C)C(=O)N(C)C1=O (centres undefined) | - | - | 91 | - | -
CN(C(=O)c1ccco1)C1(c2ccccc2Cl)CCCCC1=O (centres undefined) | - | - | - | - | -
CC1=C(C(=O)N2CCC3(CC2)OCCO3)C2(CCC(C)CC2)OC1=O (centres undefined) | - | - | - | 93 | -
O=c1c2ccccc2nc(-c2cccs2)n1-c1ccccc1 | - | - | - | - | -
O=C(c1ccc2c(=O)n(Cc3ccc4c(c3)OCO4)c(=S)[nH]c2c1)N1CCC2(CC1)OCCO2 | - | - | - | - | -
CCOC(=O)C(NC(=O)CC)(Nc1ccc(C(O)(C(=O)OCC)C(F)(F)F)cc1C)C(F)(F)F (centres undefined) | - | - | 54 | - | -
CCOC(=O)c1nc2ccccc2c(=O)n1-c1cccc(C)c1 | - | - | 52 | - | -
Clc1cccc(Cl)c1C1N2CCCN12 (centres undefined) | - | - | - | - | -
Cc1ccc(C)c(CN2CCC(n3nnc4cc(F)ccc43)CC2)c1 | - | - | - | - | -
Oc1ccc(/C=N/NP(=S)(c2ccccc2)c2ccccc2)c(O)c1O | - | 2.4 | 96 | 83 | -
O=C1CCCC2C3CCCN4CCCC(CN12)C34 (centres undefined) | - | - | - | - | -
CC1=CC(=O)C2=C(C)CC(O)C3C(C)C(=O)OC3C12 (centres undefined) | - | - | - | - | -
Cc1ccc2c(c1)CC1(CN2C)C(=O)NC(=O)N(c2cc(C)ccc2C)C1=O (centres undefined) | - | - | 59 | - | -
O=c1c2ccccc2nc(-c2ccoc2)n1-c1ccccc1 | - | - | - | - | -
O=C1C2CCCN2C(c2ccc(Cl)cc2)N1c1ccccn1 (centres undefined) | - | - | - | - | -
CC1CN(O)C2CCc3nonc3C12O (centres undefined) | - | - | - | - | -
CC(C)C(=O)c1cn(Cc2ccccc2C#N)c2ccccc12 | - | - | - | 60 | -
SMILES | CYP2C19 act | PLAP activator | CYP2C9 inhib | CYP2C19 inh | CYP2C9 act
CC(=O)OC1(c2ccc(C)cc2)CN2CCC1c1ccccc12 (centres undefined) | - | - | - | 99 | -
CCCCCn1c(N)c(C(=O)NCCN2CCOCC2)c2nc3ccccc3nc21 | - | - | - | - | -
CCOC(=O)c1nc2ccccc2c(=O)n1-c1ccc(C)cc1 | - | - | 55 | - | -
O=c1cccc2n1CC1CC2CN(Cc2cccc(Cl)c2Cl)C1 (centres undefined) | - | - | - | 88 | -
CC1(C)CC2(CCO1)NCCN1C(=O)CSC12 (centres undefined) | - | - | - | - | -
NCC(CC(=O)O)C1CCCCC1 (centres undefined) | - | - | - | - | -
CCOC(=O)c1c(-n2c(C)cc(C=C3C(=O)NC(=S)NC3=O)c2C)sc2c1CCCC2 | - | - | 67 | - | -
Cc1ccccc1-n1c(C)nc2sccc2c1=O | - | - | - | 53 | -
CC(=O)OC1(Cc2ccccc2)CN2CCC1c1ccccc12 (centres undefined) | - | - | 60 | 74 | -
